Experimental data as given in PubChem BioAssay (Tox21).
A number with no mark means an inactive call. Records with an inconclusive call do not appear. Entries that show only a call come without a potency. Activity calls are given as the source filed them. Unless noted, calls come from the whole dose curve; as a rule, active = well fitted curve in the direction sought with a large enough effect in the repeat runs; inconclusive = weak or mixed curves; inactive = no such curve, though single readings can be large; an effect the other way counts as inactive or inconclusive.

How the values were obtained:
[1] = A CellTox Green Cytotoxicity Assay to monitor cytotoxicity in HepG2 cells - 8 hour (AID 1224890); note: nearly all actives have a fitted effect of over 45% in size; note: potency is the fitted concentration of half-maximal effect
Summary of the method: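 HepG2, 600 cells/well premixed w/ CellTox Green; 5 h settle, 37 C/5% CO2; pintool cpd add (DMSO); 37 C, 40 h; fluorescence read at 0, 8, 16, 24, 32, 40 h.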

[2] = qHTS assay to identify small molecule antagonists of the estrogen receptor alpha (ER-alpha) signaling pathway using the BG1 cell line in the presence of 0.1 nM 17-beta-estradiol - cell viability counter screen (AID 1259241); note: nearly all actives have a fitted effect of over 40% in size
Summary of the method: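 CellTiter-Fluor read (30 min, 37C) on ER-alpha/ERE-luc VM7Luc4E2 cells; 22 hr compound treatment; agonist 0.1 nM E2 final; same-well multiplex.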

[3] = qHTS assay to identify small molecule antagonists of the androgen receptor (AR) signaling pathway using the MDA cell line in the presence of 0.5 nM R1881 - cell viability counter screen (AID 1259242); note: nearly all actives have a fitted effect of over 45% in size
Summary of the method: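 Live-cell protease fluorescence, CellTiter-Fluor, 30 min at 37C. Cells: MDA-kb2, 3,000/well, preincubated 5 hr. Compounds plus 0.5 nM R1881 final, 16 hr, 37C, 0% CO2.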

[4] = biological target: Androgen receptor (Homo sapiens) (UniProt P10275); test: qHTS assay to identify small molecule antagonists of the androgen receptor (AR) signaling pathway using the MDA cell line in the presence of 0.5 nM R1881 (AID 1259243); note: nearly all actives have a fitted effect of over 50% in size
Sequence of Androgen receptor (Homo sapiens) (P10275 whole entry, looked up): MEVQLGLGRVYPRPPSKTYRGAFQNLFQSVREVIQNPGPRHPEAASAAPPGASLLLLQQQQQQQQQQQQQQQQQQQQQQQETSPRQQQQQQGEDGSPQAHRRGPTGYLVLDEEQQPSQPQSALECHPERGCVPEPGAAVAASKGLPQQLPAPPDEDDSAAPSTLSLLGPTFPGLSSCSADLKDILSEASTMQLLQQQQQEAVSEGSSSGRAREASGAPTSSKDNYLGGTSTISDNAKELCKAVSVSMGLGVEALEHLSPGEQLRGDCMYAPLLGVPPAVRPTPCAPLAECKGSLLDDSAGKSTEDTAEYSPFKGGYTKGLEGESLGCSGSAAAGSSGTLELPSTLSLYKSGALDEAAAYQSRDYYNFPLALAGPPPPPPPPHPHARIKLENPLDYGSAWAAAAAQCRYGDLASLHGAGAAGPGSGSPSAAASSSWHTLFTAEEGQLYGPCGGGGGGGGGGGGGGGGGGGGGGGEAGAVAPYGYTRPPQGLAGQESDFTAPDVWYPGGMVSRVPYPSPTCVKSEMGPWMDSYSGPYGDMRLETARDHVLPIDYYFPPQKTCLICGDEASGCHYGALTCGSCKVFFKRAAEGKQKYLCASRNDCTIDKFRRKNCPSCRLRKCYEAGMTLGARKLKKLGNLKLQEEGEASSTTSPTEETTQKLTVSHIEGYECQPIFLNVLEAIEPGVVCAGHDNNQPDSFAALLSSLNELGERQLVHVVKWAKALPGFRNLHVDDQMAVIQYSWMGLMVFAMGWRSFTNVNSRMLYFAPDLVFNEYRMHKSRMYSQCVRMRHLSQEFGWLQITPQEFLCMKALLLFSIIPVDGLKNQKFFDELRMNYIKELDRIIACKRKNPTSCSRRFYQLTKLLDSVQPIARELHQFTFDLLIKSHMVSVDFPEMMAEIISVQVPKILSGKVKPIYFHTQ
Summary of the method: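 MDA-kb2, MMTV-luc (AR/GR elements); 3,000 cells/well; cpd + 0.5 nM R1881 final; 16 hr 37C, 0% CO2; ONE-Glo 30 min RT; luminescence.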

[5] = qHTS assay to identify small molecule phospholipidosis (PLD) inducers (AID 1259344; active = well fitted curve in the direction sought with a large enough effect; an effect the other way counts as inactive or inconclusive)
Summary of the method: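 After 4 h attachment on collagen I, HepG2 cells were dosed with compound alongside LipidTOX Red, kept 24 h at 37 C, fixed, and imaged for lamellar phospholipid pits.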

[6] = qHTS assay to identify small molecule HDAC inhibitors (AID 1259364);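 note: wild-type HCT-116 cells with endogenous class I/II HDAC activity; top concentration of the series differs between compounds; nearly all actives have a fitted effect of over 45% in size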
Summary of the method: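 HCT-116 (wild type), 1,500 cells/well, overnight; compound 2 hr 37C 5% CO2; HDAC-Glo I/II reagent 30 min RT; luminescence readout.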

[7] = qHTS assay to identify small molecule HDAC inhibitors - cell viability counter screen (AID 1259365); note: series mostly up to about 92 µM; nearly all actives have a fitted effect of over 50% in size
Summary of the method: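 To flag cytotoxic hits, 1,500 wild-type HCT-116 cells per well, plated the day before, receive test compounds for 2hr at 37 C before CellTiter-Glo reagent and a luminescence read.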

[8] = qHTS assay to identify small molecule agonists of the sonic hedgehog signaling (Shh) pathway - cell viability counter screen (AID 1259366); note: nearly all actives have a fitted effect of over 50% in size
Summary of the method: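 Fluorescence from CellTiter-Fluor reports live cells in this counter screen. NIH/3T3-derived Gli1-Luc reporter cells receive test compounds for 24hr at 37C; reagent goes in at 23hr.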

[9] = qHTS assay to identify small molecule antagonists of the sonic hedgehog signaling (Shh) pathway - cell viability counter screen (AID 1259367); note: nearly all actives have a fitted effect of over 55% in size
Summary of the method: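 Conditioned medium drove Shh signaling in 3T3 Gli1-Luc cells exposed to compounds at 37C and 5% CO2. Viability was determined from CellTiter-Fluor fluorescence, with reagent incubated 1 hr after 23 hr of treatment.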

[10] = biological target: Estrogen receptor (Homo sapiens) (UniProt P03372); test: qHTS assay to identify small molecule antagonists of the estrogen receptor alpha (ER-alpha) signaling pathway using the BG1 cell line in the presence of 0.1 nM 17-beta-estradiol (AID 1259244); note: nearly all actives have a fitted effect of over 50% in size
Sequence of Estrogen receptor (Homo sapiens) (P03372 whole entry, looked up): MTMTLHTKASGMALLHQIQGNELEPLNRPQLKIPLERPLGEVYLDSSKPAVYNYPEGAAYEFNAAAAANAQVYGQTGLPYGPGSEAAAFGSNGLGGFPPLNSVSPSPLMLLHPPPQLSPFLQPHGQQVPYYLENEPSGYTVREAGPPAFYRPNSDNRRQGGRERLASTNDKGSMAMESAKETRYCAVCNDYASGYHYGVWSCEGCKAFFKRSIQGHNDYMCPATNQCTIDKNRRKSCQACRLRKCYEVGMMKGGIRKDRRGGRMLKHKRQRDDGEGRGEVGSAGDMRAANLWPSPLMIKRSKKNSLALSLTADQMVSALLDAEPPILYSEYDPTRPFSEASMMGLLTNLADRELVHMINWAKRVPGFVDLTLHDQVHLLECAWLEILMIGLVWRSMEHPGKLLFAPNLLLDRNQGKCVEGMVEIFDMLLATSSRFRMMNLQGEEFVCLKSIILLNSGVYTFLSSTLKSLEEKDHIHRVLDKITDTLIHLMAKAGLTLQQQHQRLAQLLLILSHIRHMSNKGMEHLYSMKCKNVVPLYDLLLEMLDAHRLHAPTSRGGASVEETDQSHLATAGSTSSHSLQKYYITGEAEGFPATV
Summary of the method: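 Luminescence after ONE-Glo (30 min, room temperature) measured ERE-luciferase activity in VM7Luc4E2 cells treated 22 h with compound and 0.1 nM final 17beta-estradiol as stimulator.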

| Compound | Potency [1] | Potency [2] | Potency [3] | Potency [4] | Potency [5] | Potency [6] | outcome [7] | Potency [8] | Potency [9] | Potency [10] | PLD induction [5] |
| --- | --- | --- | --- | --- | --- | --- | --- | --- | --- | --- | --- |
| CC[C@H](NC(C)C)[C@H](O)c1ccc(O)c2[nH]c(=O)ccc12 | inactive | inactive | inactive | inactive | inactive | inactive | inactive | inactive | inactive |  |  |
| Clc1cccc(C(c2ccc3nc[nH]c3c2)n2ccnc2)c1 (stereo not given) | inactive | inactive | inactive | inactive | inactive | inactive | inactive | inactive | inactive |  |  |
| COc1cc(C)c(Cc2cnc(N)nc2N)cc1OC | inactive | inactive | inactive |  | inactive | inactive | inactive | inactive | inactive | inactive |  |
| C[C@@H](O)[C@H]1C(=O)N2C(C(=O)O)=C(S[C@@H]3CN[C@H](CNS(N)(=O)=O)C3)[C@H](C)[C@H]12 | inactive | inactive | inactive |  | inactive | inactive | inactive | inactive | inactive | inactive |  |
| C(/C=C/C=C/Nc1ccccc1)=Nc1ccccc1 | inactive | inactive | inactive |  |  | inactive | inactive | inactive |  | inactive |  |
| CC(=O)c1cccnc1 | inactive | inactive | inactive |  |  | inactive | inactive | inactive |  | inactive |  |
| CC1(C)[C@@H]2CC[C@]3(C2)[C@@H]1C(=O)CCC3(C)C | inactive | inactive | inactive | inactive |  | inactive | inactive | inactive | inactive | inactive |  |
| CCCCCCCCCCCCCCCCN | 21.3 µM (active) | inactive | inactive |  | inactive | inactive | inactive | inactive | inactive | inactive |  |
| C/C(=C(\CCO)SS/C(CCO)=C(\C)N(C=O)Cc1cnc(C)nc1N)N(C=O)Cc1cnc(C)nc1N | inactive | inactive | inactive |  | inactive | inactive | inactive | inactive |  | inactive |  |
| CCCc1ccc(OC)cc1 | inactive | inactive | inactive | inactive |  | inactive | inactive | inactive | inactive |  |  |
| O=C(O)c1ccc(O)c(O)c1 | inactive | inactive | inactive | inactive |  | inactive | inactive | inactive | inactive | inactive |  |
| CCN(CCCCOC(=O)c1ccc(OC)c(OC)c1)C(C)Cc1ccc(OC)cc1 (stereo not given) | inactive | inactive | inactive |  | inactive | inactive |  | inactive | inactive | inactive |  |
| CCOCCn1c(N2CCCN(C)CC2)nc2ccccc21 | inactive | inactive | inactive | inactive | inactive | inactive | inactive | inactive | inactive |  |  |
| O=P(c1ccccc1)(c1ccccc1)c1ccccc1 | inactive | inactive | inactive |  |  | inactive | inactive | inactive |  | inactive |  |
| CC1=C(C)C(=O)C(C(CCCCCC(=O)O)c2ccccc2)=C(C)C1=O (stereo not given) | inactive | inactive | inactive |  | inactive | inactive | inactive |  |  | inactive |  |
| N#C[C@@H]1CC(F)(F)CN1C(=O)CNC1CC2CCC(C1)N2c1ncccn1 (stereo not given in full) | inactive | inactive | inactive | inactive |  | inactive | inactive |  |  |  |  |
| O=c1[nH][nH]c2ccccc12 | inactive | inactive | inactive | inactive |  | inactive | inactive | inactive | inactive |  |  |
| Cc1ccc(Cl)c(OCC(O)CNC(C)(C)C)c1 (stereo not given) | inactive | inactive | inactive |  |  | inactive | inactive | inactive |  | inactive |  |
| CCCCCCOC(=O)c1ccccc1 | inactive | inactive | inactive |  |  | inactive | inactive | inactive |  | inactive |  |
| CC(C(=O)O)c1ccc2c(c1)Cc1cccnc1O2 (stereo not given) | inactive | inactive | inactive | inactive | inactive | inactive | inactive | inactive | inactive |  |  |
| COc1ccc(C(=O)c2ccc(C)cc2)c(O)c1 | inactive | inactive | inactive |  | inactive |  | inactive | inactive | inactive | inactive |  |
| NC(=O)c1cc[n+](CC2=C(C(=O)[O-])N3C(=O)[C@@H](NC(=O)Cc4cccs4)[C@H]3SC2)cc1 | inactive | inactive | inactive |  | inactive | inactive | inactive | inactive | inactive | inactive |  |
| Cc1nc(C)c(C)nc1C | inactive | inactive | inactive | inactive |  | inactive | inactive | inactive | inactive | inactive |  |
| O=C(O)c1ccncc1 | inactive | inactive | inactive | inactive |  | inactive | inactive | inactive | inactive |  |  |
| Cc1ccc2c(Cl)cc(Cl)c(O)c2n1 | inactive | inactive | inactive | inactive |  | inactive | inactive | inactive | inactive | inactive | 0.648% [at 1.53 µM] |
